Inconclusive results are not listed. Activity calls are given as the source filed them. Unless noted, calls follow the shape of the full dose curve.
Experiments:
[1] = Nuclear factor erythroid 2-related factor 2/antioxidant responsive element (Nrf2/ARE) small molecule agonists: qHTS cell viability counter screen in human keratinocytes (AID 1919968; active = well fitted curve in the direction sought with a large enough effect in the repeat runs; an effect the other way counts as inactive or inconclusive; also: nearly all actives have a fitted effect of over 55% in size; also: potency is read from the fitted curve at half-maximal effect)
Method in brief: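 In human HaCaT keratinocytes stably expressing an ARE-driven luciferase, compound exposure lasted 23 h at 37 C under 5% CO2. Viable cells are quantified with a protease-based fluorogenic reagent (CellTiter-Fluor) read 1 h after addition.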

[2] = Nuclear factor erythroid 2-related factor 2/antioxidant responsive element (Nrf2/ARE) small molecule agonists: luciferase reporter gene qHTS assay in human keratinocytes (AID 1919969); also: nearly all actives have a fitted effect of over 35% in size; also: potency is read from the fitted curve at half-maximal effect
[3] = target: Gonadotropin-releasing hormone receptor (Homo sapiens) (UniProt P30968); assay: Human gonadotropin-releasing hormone receptor (GnRHR) small molecule agonists, calcium flux assay in GnRHR-HEK293 cells (AID 1920063); also: nearly all actives have a fitted effect of over 35% in size; also: potency is read from the fitted curve at half-maximal effect
Method in brief: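 Intracellular calcium rise is the read-out: engineered human GnRHR HEK293 cells, dye-loaded, are exposed to DMSO-dissolved compounds and fluorescence at Ex/Em 480/540 is tracked for 3 min.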

[4] = target: KiSS-1 receptor (Homo sapiens) (UniProt Q969F8); assay: Human kisspeptin (KISS1R) small molecule agonists, calcium flux assay in KISS1R-HEK293 cells (AID 1920064; active = well fitted curve in the direction sought with a large enough effect in the repeat runs; an effect the other way counts as inactive or inconclusive)
Method in brief: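 Concentration-response testing used 15 concentrations in triplicate on human KISS1R-expressing HEK293 cells. Calcium-dependent fluorescence (Ex/Em 480/540) was followed kinetically for 3 min after compound transfer.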

[5] = G protein-coupled receptor (GPCR) small molecule agonists, calcium flux assay: HEK293 wild type cell line counter screen (AID 1920065)
Method in brief: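 Fluorescence intensity signals activation. After overnight (18 h) culture and a 1 h calcium dye load at 37 C, compounds are added by pin tool and the plate read at 480/540 nm for 3 min in 1 s steps.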

[6] = p53 small molecule agonists, cell-based qHTS assay with human liver microsomes: qHTS cell viability counter screen (AID 1963579); also: nearly all actives have a fitted effect of over 45% in size; also: potency is read from the fitted curve at half-maximal effect
Method in brief: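 p53RE-bla cells (4,000/well) were pre-incubated 5 h at 37 C, then given compounds in DMSO plus human liver microsomes (0.5 mg/mL final) and NADPH (0.5 mg/mL final) for 16 h at 37 C. Viability was read by CellTiter-Glo luminescence.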

[7] = p53 small molecule agonists, cell-based qHTS assay with rat liver microsomes: qHTS cell viability counter screen (AID 1963580); also: nearly all actives have a fitted effect of over 45% in size; also: potency is read from the fitted curve at half-maximal effect
Method in brief: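 Counter screen for cytotoxicity under metabolic activation: rat liver microsomes and NADPH, 0.5 mg/mL final each, added with compounds to p53RE-bla HCT-116 cells; 16 h at 37 C, then ATP luminescence read.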

[8] = p53 small molecule agonists, cell-based qHTS assay: qHTS cell viability counter screen (AID 1963581); also: nearly all actives have a fitted effect of over 45% in size; also: potency is read from the fitted curve at half-maximal effect
Method in brief: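 Luminescence from CellTiter-Glo, reflecting ATP content, serves as the cytotoxicity measure; it is taken after the 2 h reporter substrate step in HCT-116 p53RE-bla cells dosed for 16 h at 37 C.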

[9] = target: 5-hydroxytryptamine receptor 2A (Homo sapiens) (UniProt P28223); assay: 5-hydroxytryptamine receptor 2A (HTR2A) small molecule antagonists, cell-based qHTS assay (AID 1963586); also: nearly all actives have a fitted effect of over 45% in size; also: potency is read from the fitted curve at half-maximal effect
Method in brief: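 CHO cells stably expressing human HTR2A were plated for 18 h at 37 C, then loaded with calcium dye for 1 h. Compounds were preincubated 5 min at room temperature before DOI (4 nM solution) was added. Kinetic fluorescence was read for 3 min.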

[10] = target: 5-hydroxytryptamine receptor 2A (Homo sapiens) (UniProt P28223); assay: 5-hydroxytryptamine receptor 2A (HTR2A) small molecule agonists, cell-based qHTS assay (AID 1963587); also: nearly all actives have a fitted effect of over 30% in size
Method in brief: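 HTR2A-CHO cells, plated 18 h at 37 C/5% CO2, dye-loaded 1 h at 37 C; compounds in DMSO added by pin tool (agonist mode). Intracellular calcium flux read as kinetic fluorescence on FDSS over 2 min at 1 s intervals.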

[11] = target: Muscarinic acetylcholine receptor M1 (Homo sapiens) (UniProt P11229); assay: Cholinergic receptor muscarinic 1 (CHRM1) small molecule agonists, cell-based qHTS assay (AID 1963589); also: nearly all actives have a fitted effect of over 35% in size
Method in brief: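 Fluorescent calcium dye reports M1 activation in stably transfected CHO cells. Compounds, 15 concentrations, added after 1 h dye loading at 37 C; kinetic reading at 1 sec intervals.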

[12] = target: Beta-2 adrenergic receptor (Homo sapiens) (UniProt P07550); assay: Adrenergic beta2 receptor (ADRB2) small molecule antagonists, cell-based qHTS assay (AID 1963592); also: nearly all actives have a fitted effect of over 50% in size; also: potency is read from the fitted curve at half-maximal effect
Method in brief: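 Assay format: CHO-ADRB2 cells, 18-20hr seeding at 37C/5% CO2, then compound plus 1nM isoproterenol agonist mix for 0.5hr RT. Homogeneous time-resolved fluorescence cAMP detection after 1hr, expressed as 665/615 nm ratio.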

[13] = target: D(2) dopamine receptor (Homo sapiens) (UniProt P14416); assay: Dopamine D2 receptor (DRD2) small molecule agonists, cell-based qHTS assay (AID 1963594); also: nearly all actives have a fitted effect of over 35% in size; also: potency is read from the fitted curve at half-maximal effect
Method in brief: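 HEK293 cells stably expressing DRD2 were cultured 24 h at 37 C, then given Ro20-1724 (0.1 mM final) and compounds for 10 min at room temperature. NKH477 (200nM) was then added for 30 min. cAMP was read by HTRF.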

[14] = target: D(2) dopamine receptor (Homo sapiens) (UniProt P14416); assay: Dopamine D2 receptor (DRD2) small molecule antagonists, cell-based qHTS assay (AID 1963595; active = well fitted inhibition curve with a large enough effect in the signal ratio in the repeat runs, with a control signal flat; the % refers to the signal ratio; also: potency is read from the fitted curve at half-maximal effect)
Method in brief: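 Human DRD2 antagonist qHTS measuring cAMP by HTRF. The cells are exposed to compound for 10 min, then to NKH477 (200 nM) and quinpirole (12 nM) for 30 min at RT, with Ro20-1724 (0.1 mM) present throughout.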

[15] = target: Muscarinic acetylcholine receptor M1 (Homo sapiens) (UniProt P11229); assay: Cholinergic receptor muscarinic 1 (CHRM1) small molecule antagonists, cell-based qHTS assay (AID 1963588); also: nearly all actives have a fitted effect of over 40% in size; also: potency is read from the fitted curve at half-maximal effect
Method in brief: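 Compounds were tested at 15 concentrations in three independent runs. Dye-loaded CHRM1-CHO cells were exposed 5 min at room temperature before stimulation by acetylcholine added at 50nM. Intracellular calcium was read kinetically on FDSS for 3 min.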

[16] = cAMP Responsive Elements (CRE) small molecule agonists, cell-based qHTS assay (AID 1963590)
Method in brief: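 Compound exposure lasted 3 h at 37 C/5% CO2 in CRE-bla HEK 293T cells grown in assay medium with 10% dialyzed FBS and 25 mM HEPES. Reporter signal came from LiveBLAzer B/G FRET substrate, 2 h, room temperature.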

[17] = cAMP Responsive Elements (CRE) small molecule antagonists, cell-based qHTS assay (AID 1963591; active = well fitted inhibition curve with a large enough effect in the signal ratio in the repeat runs, not every such curve was filed as active; the % refers to the signal ratio)
Method in brief: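 Stimulation used NKH477 at a final 0.25 uM for 3 h in compound-treated CRE-bla HEK293T cells, seeded 18 h beforehand. Reporter activity was measured with LiveBLAzer B/G FRET substrate after 2 h at room temperature.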

[18] = target: Beta-2 adrenergic receptor (Homo sapiens) (UniProt P07550); assay: Adrenergic beta2 receptor (ADRB2) small molecule agonists, cell-based qHTS assay (AID 1963593);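 also: CHO cells stably overexpressing human ADRB2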
Method in brief: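 CHO cells stably over-expressing ADRB2 were plated overnight at 37C, then dosed with compounds plus a stimulation mix containing 100uM IBMX and 25uM Ro-20-1724 for 0.5hr at room temperature. cAMP was measured by HTRF competition, 1hr.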

Measured: Potency

Beta-2 adrenergic receptor (Homo sapiens), sequence (P07550 whole entry, looked up): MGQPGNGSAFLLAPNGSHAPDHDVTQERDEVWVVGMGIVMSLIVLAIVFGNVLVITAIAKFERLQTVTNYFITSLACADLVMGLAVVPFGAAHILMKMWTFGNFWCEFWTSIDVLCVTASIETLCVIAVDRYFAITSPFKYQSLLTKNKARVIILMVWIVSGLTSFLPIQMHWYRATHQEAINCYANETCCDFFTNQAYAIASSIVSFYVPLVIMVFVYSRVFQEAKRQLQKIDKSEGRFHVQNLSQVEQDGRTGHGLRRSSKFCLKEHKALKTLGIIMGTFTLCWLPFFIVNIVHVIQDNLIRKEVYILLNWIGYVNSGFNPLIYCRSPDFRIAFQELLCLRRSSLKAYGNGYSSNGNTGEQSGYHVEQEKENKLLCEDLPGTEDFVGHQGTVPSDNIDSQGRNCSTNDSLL
5-hydroxytryptamine receptor 2A (Homo sapiens), sequence (P28223 whole entry, looked up): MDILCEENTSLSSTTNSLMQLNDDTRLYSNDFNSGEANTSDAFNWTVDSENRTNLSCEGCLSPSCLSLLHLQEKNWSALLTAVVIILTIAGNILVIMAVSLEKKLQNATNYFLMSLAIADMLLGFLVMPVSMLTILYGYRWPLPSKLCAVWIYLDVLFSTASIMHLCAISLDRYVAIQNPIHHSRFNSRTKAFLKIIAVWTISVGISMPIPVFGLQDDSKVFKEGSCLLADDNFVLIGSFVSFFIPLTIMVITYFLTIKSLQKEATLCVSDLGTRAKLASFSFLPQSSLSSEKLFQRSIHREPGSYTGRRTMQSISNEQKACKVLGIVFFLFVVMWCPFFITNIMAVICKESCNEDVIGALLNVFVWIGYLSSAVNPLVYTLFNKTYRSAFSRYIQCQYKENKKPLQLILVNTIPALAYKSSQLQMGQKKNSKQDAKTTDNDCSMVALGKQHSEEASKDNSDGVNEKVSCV
D(2) dopamine receptor (Homo sapiens), sequence (P14416 whole entry, looked up): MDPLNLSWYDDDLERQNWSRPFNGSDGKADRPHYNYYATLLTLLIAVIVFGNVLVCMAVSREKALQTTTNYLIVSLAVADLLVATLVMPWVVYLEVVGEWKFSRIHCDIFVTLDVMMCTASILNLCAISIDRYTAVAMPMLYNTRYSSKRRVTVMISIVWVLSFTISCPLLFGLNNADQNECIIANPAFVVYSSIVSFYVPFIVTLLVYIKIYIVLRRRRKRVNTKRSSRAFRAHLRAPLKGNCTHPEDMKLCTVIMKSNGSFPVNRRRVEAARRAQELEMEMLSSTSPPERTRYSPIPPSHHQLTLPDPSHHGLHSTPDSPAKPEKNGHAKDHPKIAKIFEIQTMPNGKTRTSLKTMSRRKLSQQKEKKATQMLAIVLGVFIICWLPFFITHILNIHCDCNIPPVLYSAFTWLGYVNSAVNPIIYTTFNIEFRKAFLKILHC
KiSS-1 receptor (Homo sapiens), sequence (Q969F8 whole entry, looked up): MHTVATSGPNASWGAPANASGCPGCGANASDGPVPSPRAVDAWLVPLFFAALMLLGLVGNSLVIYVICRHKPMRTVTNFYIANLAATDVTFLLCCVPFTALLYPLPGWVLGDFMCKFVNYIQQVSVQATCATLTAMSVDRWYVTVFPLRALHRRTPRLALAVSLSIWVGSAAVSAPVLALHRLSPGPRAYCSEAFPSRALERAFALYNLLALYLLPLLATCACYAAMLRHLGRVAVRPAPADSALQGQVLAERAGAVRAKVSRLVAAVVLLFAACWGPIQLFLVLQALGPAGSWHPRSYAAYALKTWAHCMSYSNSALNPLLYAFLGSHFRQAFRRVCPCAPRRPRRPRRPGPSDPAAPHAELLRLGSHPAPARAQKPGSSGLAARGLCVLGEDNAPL
Muscarinic acetylcholine receptor M1 (Homo sapiens), sequence (P11229 whole entry, looked up): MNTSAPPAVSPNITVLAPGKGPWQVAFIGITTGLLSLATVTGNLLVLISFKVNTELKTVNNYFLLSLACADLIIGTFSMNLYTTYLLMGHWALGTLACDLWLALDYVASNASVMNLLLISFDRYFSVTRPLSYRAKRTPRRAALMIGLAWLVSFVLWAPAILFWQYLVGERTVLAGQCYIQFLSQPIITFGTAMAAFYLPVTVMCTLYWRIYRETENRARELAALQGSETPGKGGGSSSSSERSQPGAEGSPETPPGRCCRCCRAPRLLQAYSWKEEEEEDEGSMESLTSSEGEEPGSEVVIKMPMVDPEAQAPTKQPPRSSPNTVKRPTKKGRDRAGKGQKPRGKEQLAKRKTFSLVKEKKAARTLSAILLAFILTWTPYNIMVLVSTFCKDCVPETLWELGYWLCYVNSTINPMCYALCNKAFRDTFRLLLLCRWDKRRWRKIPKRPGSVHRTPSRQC
Gonadotropin-releasing hormone receptor (Homo sapiens), sequence (P30968 whole entry, looked up): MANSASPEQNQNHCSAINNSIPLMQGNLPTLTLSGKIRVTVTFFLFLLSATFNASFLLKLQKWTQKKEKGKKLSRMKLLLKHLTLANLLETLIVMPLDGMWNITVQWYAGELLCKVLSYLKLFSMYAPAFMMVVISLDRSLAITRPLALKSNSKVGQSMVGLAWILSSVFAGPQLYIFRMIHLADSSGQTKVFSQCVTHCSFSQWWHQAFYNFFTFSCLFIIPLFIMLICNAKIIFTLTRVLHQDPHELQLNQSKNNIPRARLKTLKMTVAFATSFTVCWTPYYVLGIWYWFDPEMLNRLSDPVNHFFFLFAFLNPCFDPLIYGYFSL

COc1cccc2sc(N)nc12
inactive: [1] | [2] | [3] | [4] | [5] | [6] | [7] | [8] | [9] | [10] | [11] | [12] | [13] | [14]

O=C1c2c(O)ccc([N+](=O)[O-])c2C(=O)c2c([N+](=O)[O-])ccc(O)c21
inactive: [4] | [5] | [10] | [15] | [11]
active: [1] 15.2 µM | [2] 6.06 µM | [3] 17.2 µM | [6] 18 µM | [7] 20.2 µM | [8] 5.71 µM

CCCC(=O)OCCC(C)CCC=C(C)C (stereo not drawn)
inactive: [1] | [2] | [3] | [4] | [5] | [6] | [7] | [8] | [9] | [15] | [11] | [16] | [17] | [12] | [18] | [13] | [14]

Cc1ccccc1OCC(=O)O
inactive: [1] | [2] | [3] | [4] | [5] | [6] | [7] | [8] | [9] | [15] | [11] | [16] | [17] | [12] | [18] | [13] | [14]

CO[C@]12C[C@@H](COC(=O)c3cncc(Br)c3)CN(C)[C@@H]1Cc1cn(C)c3cccc2c13
inactive: [1] | [2] | [3] | [4] | [5] | [6] | [7] | [8] | [16] | [17] | [13]
active: [9] 0.0729 µM | [15] 8.18 µM | [12] 13.3 µM | [14] 26.6 µM

CC(C)(C)CC(C)(C)N
inactive: [1] | [2] | [3] | [4] | [5] | [6] | [7] | [8] | [9] | [15] | [16] | [17] | [12] | [13] | [14]

Nc1ccc(F)cc1
inactive: [1] | [2] | [3] | [4] | [5] | [6] | [7] | [8] | [9] | [10] | [16] | [12] | [13] | [14]

O=C1[C@@H]2[C@H]3CC[C@H](C3)[C@@H]2C(=O)N1CCCCN1CCN(c2ncccn2)CC1
inactive: [1] | [2] | [3] | [4] | [5] | [6] | [7] | [8] | [10] | [15] | [11] | [16] | [17] | [12] | [18]
active: [13] 0.0944 µM

NNc1nc(-c2ccccc2)cs1
inactive: [1] | [3] | [4] | [5] | [6] | [7] | [8] | [9] | [10] | [11] | [12] | [13] | [14]
active: [2] 62.9 µM

From PubChem BioAssay (Tox21)
